The results in this text go back to the supplement of paper PMC7261846.

Counter-ions that a name gives are not always drawn. ± gives the uncertainty stated by the source.

The subject of this experiment is Candida albicans SNY425 biofilm. Briefly: biofilm OD600 with compound plus antifungal (OD600 (absorbance)); higher = more biofilm remaining. The conditions noted are these: assay detail: disruption of 24-h mature biofilm (compound + antifungal for a second 24 h).
For `CC(C)CCNC(=O)[C@H](CC(C)C)NC(=O)[C@H]1O[C@@H]1C(=O)O` + OC(Cn1cncn1)(Cn1cncn1)c1ccc(F)cc1F [fluconazole] (first compound 12.5 µM), the “biofilm OD600” value came out at 0.25 ± 0.0093.

For the compound `CC1(C)C[C@@H]1C(=O)N/C(=C\CCCCSC[C@H](N)C(=O)O)C(=O)O` [Cilastatin] + OC(Cn1cncn1)(Cn1cncn1)c1ccc(F)cc1F [fluconazole] (first compound 12.5 µM), the “biofilm OD600” value stood at 0.271 ± 0.011.

With `O=C[C@@H]1CCCN1C(=O)[C@@H]1CCCN1C(=O)OCc1ccccc1` [Z-Prolyl-prolinal] + CC[C@H](C)C[C@H](C)CCCCCCCCC(=O)N[C@H]1C[C@@H](O)[C@@H](NCCN)NC(=O)[C@@H]2[C@@H](O)CCN2C(=O)[C@H]([C@H](O)CCN)NC(=O)[C@H]([C@H](O)[C@@H](O)c2ccc(O)cc2)NC(=O)[C@@H]2C[C@@H](O)CN2C(=O)[C@H]([C@@H](C)O)NC1=O [caspofungin] (first compound 12.5 µM), the “biofilm OD600” value was determined as 0.261 ± 0.0097.

With `NCC1CCC(C(=O)N[C@@H](Cc2ccccc2)C(=O)Nc2ccc(CC(=O)O)cc2)CC1` (some centres not stated) + OC(Cn1cncn1)(Cn1cncn1)c1ccc(F)cc1F [fluconazole] (first compound 12.5 µM), the “biofilm OD600” value came to 0.251 ± 0.0096.

In the case of `COC(=O)C[C@H](NC(=O)[C@H](C)NC(=O)[C@@H](NC(=O)OCc1ccccc1)C(C)C)C(=O)CF` + CC[C@H](C)C[C@H](C)CCCCCCCCC(=O)N[C@H]1C[C@@H](O)[C@@H](NCCN)NC(=O)[C@@H]2[C@@H](O)CCN2C(=O)[C@H]([C@H](O)CCN)NC(=O)[C@H]([C@H](O)[C@@H](O)c2ccc(O)cc2)NC(=O)[C@@H]2C[C@@H](O)CN2C(=O)[C@H]([C@@H](C)O)NC1=O [caspofungin] (first compound 12.5 µM), the “biofilm OD600” value is 0.296 ± 0.011.

On to `CNC(=O)[C@H](Cc1c[nH]c2ccccc12)NC(=O)[C@@H](CC(=O)NO)CC(C)C` + CC[C@H](C)C[C@H](C)CCCCCCCCC(=O)N[C@H]1C[C@@H](O)[C@@H](NCCN)NC(=O)[C@@H]2[C@@H](O)CCN2C(=O)[C@H]([C@H](O)CCN)NC(=O)[C@H]([C@H](O)[C@@H](O)c2ccc(O)cc2)NC(=O)[C@@H]2C[C@@H](O)CN2C(=O)[C@H]([C@@H](C)O)NC1=O [caspofungin] (first compound 12.5 µM), for which the “biofilm OD600” value came out at 0.278 ± 0.01.

For `N[C@H](C(=O)O)[C@@H]1CC(Cl)=NO1` [Acivicin] + OC(Cn1cncn1)(Cn1cncn1)c1ccc(F)cc1F [fluconazole] (first compound 4 µM), the “biofilm OD600” value turned out to be 0.279 ± 0.0067.

`CC(C)CCNC(=O)[C@H](CC(C)C)NC(=O)[C@H]1O[C@@H]1C(=O)O` + CC[C@H](C)C[C@H](C)CCCCCCCCC(=O)N[C@H]1C[C@@H](O)[C@@H](NCCN)NC(=O)[C@@H]2[C@@H](O)CCN2C(=O)[C@H]([C@H](O)CCN)NC(=O)[C@H]([C@H](O)[C@@H](O)c2ccc(O)cc2)NC(=O)[C@@H]2C[C@@H](O)CN2C(=O)[C@H]([C@@H](C)O)NC1=O [caspofungin] (first compound 12.5 µM): the “biofilm OD600” value came out at 0.268 ± 0.0056.

`CC[C@H](C)[C@H](N)C(=O)N1CCSC1` [P32/98 hemifumarate salt] + CC[C@H](C)C[C@H](C)CCCCCCCCC(=O)N[C@H]1C[C@@H](O)[C@@H](NCCN)NC(=O)[C@@H]2[C@@H](O)CCN2C(=O)[C@H]([C@H](O)CCN)NC(=O)[C@H]([C@H](O)[C@@H](O)c2ccc(O)cc2)NC(=O)[C@@H]2C[C@@H](O)CN2C(=O)[C@H]([C@@H](C)O)NC1=O [caspofungin] (first compound 12.5 µM): the “biofilm OD600” value worked out at 0.254 ± 0.0085.

In the case of `CC(C)C[C@H](NP(=O)(O)O[C@@H]1O[C@@H](C)[C@H](O)[C@@H](O)[C@H]1O)C(=O)N[C@@H](Cc1c[nH]c2ccccc12)C(=O)O` [Phosphoramidon] + C[C@@H]1[C@H](O)[C@@H](C)/C=C/C=C/C=C/C=C/C=C/C=C/C=C/[C@H](O[C@@H]2O[C@H](C)[C@@H](O)[C@H](N)[C@@H]2O)C[C@@H]2O[C@](O)(C[C@@H](O)C[C@@H](O)[C@H](O)CC[C@@H](O)C[C@@H](O)CC(=O)O[C@H]1C)C[C@H](O)[C@H]2C(=O)O [amphotericin B] (first compound 12.5 µM), the “biofilm OD600” value was 0.28 ± 0.0089.

In the case of `C[C@H](CS)C(=O)N1CCC[C@H]1C(=O)O` [Captopril] + OC(Cn1cncn1)(Cn1cncn1)c1ccc(F)cc1F [fluconazole] (first compound 12.5 µM), the “biofilm OD600” value turned out to be 0.281 ± 0.0069.

`NCCCC[C@H](N[C@@H](CCc1ccccc1)C(=O)O)C(=O)N1CCC[C@H]1C(=O)O` [Lisinopril] + C[C@@H]1[C@H](O)[C@@H](C)/C=C/C=C/C=C/C=C/C=C/C=C/C=C/[C@H](O[C@@H]2O[C@H](C)[C@@H](O)[C@H](N)[C@@H]2O)C[C@@H]2O[C@](O)(C[C@@H](O)C[C@@H](O)[C@H](O)CC[C@@H](O)C[C@@H](O)CC(=O)O[C@H]1C)C[C@H](O)[C@H]2C(=O)O [amphotericin B] (first compound 12.5 µM): the “biofilm OD600” value was 0.27 ± 0.012.

`CCC[C@@]1(CCc2ccccc2)CC(O)=C([C@H](CC)c2cccc(NS(=O)(=O)c3ccc(C(F)(F)F)cn3)c2)C(=O)O1` [tipranavir] + OC(Cn1cncn1)(Cn1cncn1)c1ccc(F)cc1F [fluconazole] (first compound 12.5 µM): the “biofilm OD600” value came out at 0.256 ± 0.0057.

On to `NC(N)=NCCC[C@H](NC(=O)[C@@H]1CCCN1C(=O)[C@H](N)Cc1ccccc1)C(=O)CCl` + CC[C@H](C)C[C@H](C)CCCCCCCCC(=O)N[C@H]1C[C@@H](O)[C@@H](NCCN)NC(=O)[C@@H]2[C@@H](O)CCN2C(=O)[C@H]([C@H](O)CCN)NC(=O)[C@H]([C@H](O)[C@@H](O)c2ccc(O)cc2)NC(=O)[C@@H]2C[C@@H](O)CN2C(=O)[C@H]([C@@H](C)O)NC1=O [caspofungin] (first compound 12.5 µM), for which the “biofilm OD600” value was 0.274 ± 0.0098.

With `CCC[C@@]1(CCc2ccccc2)CC(O)=C([C@H](CC)c2cccc(NS(=O)(=O)c3ccc(C(F)(F)F)cn3)c2)C(=O)O1` [tipranavir] + CC[C@H](C)C[C@H](C)CCCCCCCCC(=O)N[C@H]1C[C@@H](O)[C@@H](NCCN)NC(=O)[C@@H]2[C@@H](O)CCN2C(=O)[C@H]([C@H](O)CCN)NC(=O)[C@H]([C@H](O)[C@@H](O)c2ccc(O)cc2)NC(=O)[C@@H]2C[C@@H](O)CN2C(=O)[C@H]([C@@H](C)O)NC1=O [caspofungin] (first compound 12.5 µM), the “biofilm OD600” value came to 0.268 ± 0.011.

In the case of `O=C(NCCCCN1CCOCC1)c1cc2ccccc2o1` + C[C@@H]1[C@H](O)[C@@H](C)/C=C/C=C/C=C/C=C/C=C/C=C/C=C/[C@H](O[C@@H]2O[C@H](C)[C@@H](O)[C@H](N)[C@@H]2O)C[C@@H]2O[C@](O)(C[C@@H](O)C[C@@H](O)[C@H](O)CC[C@@H](O)C[C@@H](O)CC(=O)O[C@H]1C)C[C@H](O)[C@H]2C(=O)O [amphotericin B] (first compound 12.5 µM), the “biofilm OD600” value was 0.262 ± 0.0087.

For the compound `O=C[C@@H]1CCCN1C(=O)[C@@H]1CCCN1C(=O)OCc1ccccc1` [Z-Prolyl-prolinal] + OC(Cn1cncn1)(Cn1cncn1)c1ccc(F)cc1F [fluconazole] (first compound 12.5 µM), the “biofilm OD600” value was determined as 0.247 ± 0.013.

Consider `N[C@H](C(=O)O)[C@@H]1CC(Cl)=NO1` [Acivicin] + CC[C@H](C)C[C@H](C)CCCCCCCCC(=O)N[C@H]1C[C@@H](O)[C@@H](NCCN)NC(=O)[C@@H]2[C@@H](O)CCN2C(=O)[C@H]([C@H](O)CCN)NC(=O)[C@H]([C@H](O)[C@@H](O)c2ccc(O)cc2)NC(=O)[C@@H]2C[C@@H](O)CN2C(=O)[C@H]([C@@H](C)O)NC1=O [caspofungin] (first compound 4 µM), for which the “biofilm OD600” value was determined as 0.296 ± 0.012.

With `CC1CNc2c(cccc2S(=O)(=O)N[C@@H](CCCNC(=N)N)C(=O)N2CC[C@@H](C)C[C@@H]2C(=O)O)C1` (some centres not stated) [Argatroban] + C[C@@H]1[C@H](O)[C@@H](C)/C=C/C=C/C=C/C=C/C=C/C=C/C=C/[C@H](O[C@@H]2O[C@H](C)[C@@H](O)[C@H](N)[C@@H]2O)C[C@@H]2O[C@](O)(C[C@@H](O)C[C@@H](O)[C@H](O)CC[C@@H](O)C[C@@H](O)CC(=O)O[C@H]1C)C[C@H](O)[C@H]2C(=O)O [amphotericin B] (first compound 12.5 µM), the “biofilm OD600” value was 0.3 ± 0.018.

As for `CCCCCCCCCC(=O)N[C@@H](CCCN=C(N)N)C(=O)N[C@H](C(=O)N[C@@H](CCCCN)C(=O)N[C@@H](CCCN=C(N)N)C(=O)CCl)C(C)C` + OC(Cn1cncn1)(Cn1cncn1)c1ccc(F)cc1F [fluconazole] (first compound 4 µM), the “biofilm OD600” value worked out at 0.267 ± 0.0072.

For the compound `O=C1Nc2ccc([N+](=O)[O-])cc2C1=O` [5-Nitroisatin] + OC(Cn1cncn1)(Cn1cncn1)c1ccc(F)cc1F [fluconazole] (first compound 12.5 µM), the “biofilm OD600” value came to 0.249 ± 0.0083.

Take `NC(=O)c1cccc(-c2cccc(OC(=O)NC3CCCCC3)c2)c1` + C[C@@H]1[C@H](O)[C@@H](C)/C=C/C=C/C=C/C=C/C=C/C=C/C=C/[C@H](O[C@@H]2O[C@H](C)[C@@H](O)[C@H](N)[C@@H]2O)C[C@@H]2O[C@](O)(C[C@@H](O)C[C@@H](O)[C@H](O)CC[C@@H](O)C[C@@H](O)CC(=O)O[C@H]1C)C[C@H](O)[C@H]2C(=O)O [amphotericin B] (first compound 12.5 µM): the “biofilm OD600” value was found to be 0.295 ± 0.0047.
